Consider eight molecules from PubChem BioAssay (EPA / NIEHS).

Experiment [1] in a line: ATG_TAL_CIS: Attagene CIS-FACTORIAL HepG2 Assay for human TAL Basal Promoter (AID 2282966; active = hit-call score of the fitted dose curve at least 0.9, where 1 is the maximum; inactive = score below 0.9;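 also: background control endpoint measuring basal TAL promoter reporter mRNA not a specific factor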). The note with it: HepG2 Attagene cis-factorial TAL promoter reporter; actives raise or lower the signal. The essentials:
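Endogenous transcription-factor activity is sensed in HepG2 cells through transfected cis-promoter reporter constructs. After 24 h dosing, reporter transcripts are quantified by RT-PCR and capillary electrophoresis. Gain or loss of signal is fitted relative to DMSO.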

Experiment [2] can be described thus: ATG_TGFb_CIS: Attagene CIS-FACTORIAL HepG2 Assay for human Transforming Growth Factor (TGF) (AID 2282967; active = hit-call score of the fitted dose curve at least 0.9, where 1 is the maximum; inactive = score below 0.9). The note with it: HepG2 Attagene CIS TGFb reporter, mRNA transcription; actives raise or lower the signal. The essentials: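 Liver HepG2 line, cis-factorial reporter panel, 24 h dosing. Quantitation: RT-PCR products labeled with 6-FAM, cut with HpaI, resolved by capillary electrophoresis; DMSO-referenced bidirectional analysis.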

Experiment [3] can be described thus: ATG_VDRE_CIS: Attagene CIS-FACTORIAL HepG2 Assay for human Vitamin D Receptor Element (VDRE) (AID 2282968; active = hit-call score of the fitted dose curve at least 0.9, where 1 is the maximum; inactive = score below 0.9). The note with it: HepG2 VDRE cis-reporter transcription, actives raise or lower the signal. The essentials:
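Transfected HepG2 reporter cells, chemical treatment 24 h. RNA isolated, cDNA amplified with reporter-specific primers, products analysed by capillary electrophoresis. Endpoint fitted in both directions versus DMSO.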

In experiment [4] the target is Nuclear receptor subfamily 1 group I member 3 (Homo sapiens) (UniProt Q14994). Kind of experiment: ATG_CAR_TRANS: Attagene TRANS-FACTORIAL HepG2 Assay for human Constitutive Androstane Receptor (CAR) (AID 2282969).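 Also: activators raise reporter mRNA above DMSO so AC50 marks induction.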 Conditions: HepG2 Attagene TRANS-FACTORIAL CAR reporter. The essentials: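 Steps: transient transfection of HepG2 with multiple GAL4-UAS reporter units; 24 h compound incubation; RNA isolation, RT-PCR, 6-FAM primer extension, HpaI digest; capillary electrophoresis. Gain-of-signal relative to DMSO negative control.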

Experiment [5] addresses Estrogen receptor (Homo sapiens) (UniProt P03372). Kind of experiment: ATG_ERa_TRANS: Attagene TRANS-FACTORIAL HepG2 Assay for human Estrogen Receptor alpha (ERa) (AID 2282970). The note with it: HepG2 Attagene TRANS ERa GAL4 reporter, mRNA. The essentials:
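Transfected HepG2 cells carrying GAL4-UAS-driven reporter units were dosed for 24 hours. Total RNA was reverse-transcribed, reporter sequences PCR-amplified, FAM-labelled, HpaI-digested and resolved by capillary electrophoresis. Increases over DMSO control defined activity.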

Experiment [6] addresses X-box-binding protein 1 (Homo sapiens) (UniProt P17861). Kind of experiment: ATG_Xbp1_CIS: Attagene CIS-FACTORIAL HepG2 Assay for human X-box Binding Protein 1 (XBP1) (AID 2282972; active = hit-call score of the fitted dose curve at least 0.9, where 1 is the maximum; inactive = score below 0.9). The note with it: HepG2 XBP1 cis-element reporter, Attagene multiplex; actives raise or lower the signal. The essentials: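 Human hepatoma HepG2, cis-element reporter system, 24 h treatment; mRNA quantified by RT-PCR/CE fluorescence; fit relative to DMSO.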

Experiment [7] concerns the target Estrogen-related receptor gamma (Homo sapiens) (UniProt P62508). The experiment can be described thus: ATG_ERRg_TRANS: Attagene TRANS-FACTORIAL HepG2 Assay for human Estrogen-Related Receptor gamma (ERRg) (AID 2282977).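 Also: hits increase reporter signal over DMSO so potencies reflect activators.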 The note with it: HepG2 Attagene TRANS reporter, ERRg transactivation. The essentials:
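Readout: fluorescent reporter-mRNA fragments resolved by capillary electrophoresis after RT-PCR and HpaI cut. Cells: transiently transfected HepG2 carrying GAL4-UAS reporters driven by exogenous NR-Gal4 chimeras, dosed 24 h. Activity fitted upward relative to DMSO baseline.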

Experiment [8] is described as follows: ATG_M_06_TRANS: Attagene TRANS-FACTORIAL HepG2 Assay for M06 Transcription Factor (Internal Marker) (AID 2282983).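 Also: reporter transcript level by RT-PCR then capillary electrophoresis fluorescence.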 Conditions: HepG2 Attagene TRANS M06 internal marker reporter. The essentials: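 Human liver HepG2 cells bearing transiently transfected chimeric NR-GAL4 reporter units were treated with chemicals for 24 h. Total RNA was reverse-transcribed, reporter sequences amplified and labelled, then quantified by capillary electrophoresis. Activity was fitted upward relative to DMSO.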

The nature of experiment [9]: ATG_M_32_TRANS: Attagene TRANS-FACTORIAL HepG2 Assay for M32 Transcription Factor (Internal Marker) (AID 2282984).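 Also: transcript level of a background control reporter unit measured by RT-PCR and capillary electrophoresis.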 The note with it: HepG2 Attagene TRANS M32 internal marker reporter. The essentials: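 Fluorescence-detected mRNA induction, HepG2 liver cells, 24 h after dosing. Multiple GAL4-UAS reporter units introduced by transient transfection; background-control endpoint analysed for gain of signal against DMSO.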

Experiment [10] addresses Transcriptional activator Myb (Homo sapiens) (UniProt P10242). The experiment can be described thus: ATG_Myb_CIS: Attagene CIS-FACTORIAL HepG2 Assay for human Myeloblastosis (Myb) Proto-Oncogene Transcription Factor (AID 2282986; active = hit-call score of the fitted dose curve at least 0.9, where 1 is the maximum; inactive = score below 0.9). Conditions: HepG2 Attagene CIS-FACTORIAL Myb reporter transcription; actives raise or lower the signal. The essentials: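 Steps: transfect HepG2 with cis-regulated reporter units; dose with chemical for 24 h; isolate RNA, reverse-transcribe, PCR-amplify and FAM-label reporter sequences; digest with HpaI; resolve by capillary electrophoresis. Activity fitted in both directions relative to DMSO.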

The target of experiment [11] is Nuclear respiratory factor 1 (Homo sapiens) (UniProt Q16656). Kind of experiment: ATG_NRF1_CIS: Attagene CIS-FACTORIAL HepG2 Assay for human Nuclear Respiratory Factor 1 (NRF1) Orphan Gene (AID 2282987; active = hit-call score of the fitted dose curve at least 0.9, where 1 is the maximum; inactive = score below 0.9). The note with it: HepG2 NRF1 cis-element reporter, Attagene multiplex; actives raise or lower the signal. The essentials: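 Fluorescence intensity of labelled reporter cDNA fragments, resolved by capillary electrophoresis, served as readout for NRF1 cis-element activity. Transiently transfected HepG2 cells were dosed for 24 hours; activity in either direction was fitted against DMSO negative control.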

The nature of experiment [12]: ATG_M_19_TRANS: Attagene TRANS-FACTORIAL HepG2 Assay for M19 Transcription Factor (Internal Marker) (AID 2282974). The note with it: HepG2 Attagene TRANS-FACTORIAL M19 internal marker reporter. The method in brief: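 Cells: human HepG2, transiently transfected with multiplexed reporter transcription units. Exposure: 24 h. Detection: RT-PCR of reporter mRNA with capillary electrophoresis. Analysis: gain-of-signal vs DMSO.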

The target in experiment [13] is Glucocorticoid receptor (Homo sapiens) (UniProt P04150). Kind of experiment: ATG_GR_TRANS: Attagene TRANS-FACTORIAL HepG2 Assay for human Glucocorticoid Receptor (GR) (AID 2282978).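 Also: activators score as hits since higher reporter transcript over DMSO is fitted.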 Conditions: HepG2 Attagene TRANS GR reporter, mRNA transcription. The essentials: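 In this trans-factorial format, exogenous NR-GAL4 chimeric proteins in transfected HepG2 cells regulate GAL4-UAS reporter transcription. After 24 h treatment, reporter mRNA induction relative to DMSO is read by RT-PCR and capillary electrophoresis.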

The target in experiment [14] is Oxysterols receptor LXR-alpha (Homo sapiens) (UniProt Q13133). The experiment can be described thus: ATG_LXRa_TRANS: Attagene TRANS-FACTORIAL HepG2 Assay for human Liver X Receptor alpha (LXRa) (AID 2282980). The note with it: HepG2 Attagene TRANS reporter, LXRa transactivation. The essentials: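 Transient HepG2 transfectants, 24 h dosing, RT-PCR/CE mRNA reporter quantitation; gain-of-signal vs DMSO.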

For experiment [15], the target named is Hepatocyte nuclear factor 4-alpha (Homo sapiens) (UniProt P41235). The experiment can be described thus: ATG_HNF4a_TRANS: Attagene TRANS-FACTORIAL HepG2 Assay for human Hepatocyte Nuclear Factor 4 alpha (HNF4a) (AID 2282982). Conditions: HepG2 HNF4a transactivation reporter, mRNA readout. The essentials:
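Using HepG2 liver cells transfected with GAL4-UAS reporter units, chemical-induced mRNA increases were assessed after 24 hours. Fluorescent RT-PCR fragments were separated by capillary electrophoresis and compared with DMSO negative controls.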

Experiment [16] addresses Oxysterols receptor LXR-beta (Homo sapiens) (UniProt P55055). The experiment can be described thus: ATG_LXRb_TRANS: Attagene TRANS-FACTORIAL HepG2 Assay for human Liver X Receptor beta (LXRb) (AID 2282981). The note with it: HepG2 Attagene TRANS GAL4-LXRb reporter, mRNA. The essentials:
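Liver-derived HepG2 cells transfected with Gal4-responsive reporters were dosed for 24 h. Activation was scored as rise in reporter mRNA, by RT-PCR and capillary electrophoresis, above DMSO baseline.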

The target in experiment [17] is Nuclear receptor subfamily 4 group A member 2 (Homo sapiens) (UniProt P43354). Kind of experiment: ATG_NURR1_TRANS: Attagene TRANS-FACTORIAL HepG2 Assay for human Nuclear Receptor Related Protein 1 (NURR1) (AID 2282985). The note with it: HepG2 Attagene TRANS reporter, mRNA readout. The essentials: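 Chimeric NR-Gal4 proteins were expressed in human HepG2 cells bearing GAL4-UAS reporter units, and induced reporter mRNA was quantified 24 h post-dosing by RT-PCR and capillary electrophoresis.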

The target of experiment [18] is Bile acid receptor (Homo sapiens) (UniProt Q96RI1). The experiment can be described thus: ATG_FXR_TRANS: Attagene TRANS-FACTORIAL HepG2 Assay for Farnesoid X Receptor (FXR) (AID 2282979).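 Also: hits raise reporter mRNA above DMSO so AC50 marks FXR activation.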 Conditions: HepG2 Attagene TRANS FXR-GAL4 reporter transcription. The essentials: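 Chimeric FXR-GAL4 activity in transiently transfected human HepG2 liver cells is scored as induction of reporter mRNA after 24 h of dosing. Detection uses RT-PCR with fluorescent labelling and capillary electrophoresis, with DMSO serving as baseline.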

Experiment [19] is described as follows: ATG_GAL4_TRANS: Attagene TRANS-FACTORIAL HepG2 Assay for GAL4 (Internal Marker) (AID 2282976). Conditions: HepG2 Attagene TRANS GAL4 internal marker reporter. The method in brief: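 Fluorescence from capillary electrophoresis of labelled RT-PCR products quantifies reporter mRNA induction after 24 h dosing of HepG2 cells carrying transfected GAL4-UAS reporter transcription units. Vehicle DMSO serves as baseline.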

Molecules are shown by their SMILES. Records with an inconclusive call do not appear. Activity calls are given as the source filed them. The calls were made as follows, unless noted: active = hit-call score of the fitted dose curve at least 0.9, where 1 is the maximum; inconclusive = response in the unintended direction; inactive = score below 0.9.

Chain of Hepatocyte nuclear factor 4-alpha (Homo sapiens) (P41235 whole entry, looked up, the tested form may be a part): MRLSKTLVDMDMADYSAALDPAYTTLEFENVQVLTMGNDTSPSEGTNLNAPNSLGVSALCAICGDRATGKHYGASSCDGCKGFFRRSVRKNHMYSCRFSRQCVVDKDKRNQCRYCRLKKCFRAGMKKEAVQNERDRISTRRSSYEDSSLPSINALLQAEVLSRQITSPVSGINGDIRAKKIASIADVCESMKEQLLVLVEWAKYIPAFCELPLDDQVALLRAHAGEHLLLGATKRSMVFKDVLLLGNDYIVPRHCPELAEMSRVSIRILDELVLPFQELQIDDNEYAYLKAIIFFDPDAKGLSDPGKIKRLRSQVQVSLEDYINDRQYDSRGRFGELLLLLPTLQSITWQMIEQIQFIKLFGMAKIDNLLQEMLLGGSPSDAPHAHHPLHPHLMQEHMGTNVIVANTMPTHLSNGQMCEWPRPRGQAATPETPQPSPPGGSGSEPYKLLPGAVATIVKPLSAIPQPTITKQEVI
Chain of Nuclear receptor subfamily 4 group A member 2 (Homo sapiens) (P43354 whole entry, looked up, the tested form may be a part): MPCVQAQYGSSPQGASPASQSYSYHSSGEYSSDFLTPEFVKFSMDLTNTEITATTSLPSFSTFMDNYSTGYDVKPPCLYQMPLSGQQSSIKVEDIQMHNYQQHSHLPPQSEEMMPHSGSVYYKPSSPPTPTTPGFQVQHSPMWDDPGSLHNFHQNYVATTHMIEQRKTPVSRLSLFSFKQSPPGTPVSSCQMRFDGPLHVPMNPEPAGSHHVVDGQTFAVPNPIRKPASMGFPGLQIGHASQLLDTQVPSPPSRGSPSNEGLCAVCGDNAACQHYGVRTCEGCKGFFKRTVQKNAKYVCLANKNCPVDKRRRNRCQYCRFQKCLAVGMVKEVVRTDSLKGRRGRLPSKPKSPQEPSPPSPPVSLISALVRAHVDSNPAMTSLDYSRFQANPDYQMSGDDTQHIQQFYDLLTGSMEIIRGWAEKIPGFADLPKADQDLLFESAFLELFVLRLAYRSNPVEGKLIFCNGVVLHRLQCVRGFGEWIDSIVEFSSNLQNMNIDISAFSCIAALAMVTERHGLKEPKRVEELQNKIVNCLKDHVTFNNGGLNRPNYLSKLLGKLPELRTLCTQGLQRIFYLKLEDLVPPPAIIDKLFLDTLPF
Chain of Estrogen receptor (Homo sapiens) (P03372 whole entry, looked up, the tested form may be a part): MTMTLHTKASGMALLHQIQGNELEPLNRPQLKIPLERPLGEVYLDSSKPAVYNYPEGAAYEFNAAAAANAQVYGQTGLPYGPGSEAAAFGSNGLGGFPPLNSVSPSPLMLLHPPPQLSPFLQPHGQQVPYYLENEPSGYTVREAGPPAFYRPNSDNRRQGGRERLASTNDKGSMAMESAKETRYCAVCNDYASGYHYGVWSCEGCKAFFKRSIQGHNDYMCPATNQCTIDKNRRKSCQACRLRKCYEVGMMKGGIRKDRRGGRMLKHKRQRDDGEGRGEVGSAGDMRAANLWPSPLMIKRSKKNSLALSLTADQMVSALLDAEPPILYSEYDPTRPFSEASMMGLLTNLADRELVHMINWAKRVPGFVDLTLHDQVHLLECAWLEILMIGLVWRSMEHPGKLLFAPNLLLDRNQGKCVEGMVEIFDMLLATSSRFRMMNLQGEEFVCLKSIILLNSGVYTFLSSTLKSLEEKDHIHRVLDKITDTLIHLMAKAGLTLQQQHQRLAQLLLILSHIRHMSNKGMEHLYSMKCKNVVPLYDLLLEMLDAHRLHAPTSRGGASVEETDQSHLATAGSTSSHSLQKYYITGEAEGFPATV
Chain of X-box-binding protein 1 (Homo sapiens) (P17861 whole entry, looked up): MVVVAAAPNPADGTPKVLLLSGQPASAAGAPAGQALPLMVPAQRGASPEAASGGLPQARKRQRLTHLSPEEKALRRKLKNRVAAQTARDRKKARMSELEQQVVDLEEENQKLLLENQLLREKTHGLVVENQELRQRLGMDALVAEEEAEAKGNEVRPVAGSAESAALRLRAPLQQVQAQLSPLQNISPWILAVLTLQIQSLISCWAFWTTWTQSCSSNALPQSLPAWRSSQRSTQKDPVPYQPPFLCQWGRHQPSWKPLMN
Chain of Nuclear respiratory factor 1 (Homo sapiens) (Q16656 whole entry, looked up, the tested form may be a part): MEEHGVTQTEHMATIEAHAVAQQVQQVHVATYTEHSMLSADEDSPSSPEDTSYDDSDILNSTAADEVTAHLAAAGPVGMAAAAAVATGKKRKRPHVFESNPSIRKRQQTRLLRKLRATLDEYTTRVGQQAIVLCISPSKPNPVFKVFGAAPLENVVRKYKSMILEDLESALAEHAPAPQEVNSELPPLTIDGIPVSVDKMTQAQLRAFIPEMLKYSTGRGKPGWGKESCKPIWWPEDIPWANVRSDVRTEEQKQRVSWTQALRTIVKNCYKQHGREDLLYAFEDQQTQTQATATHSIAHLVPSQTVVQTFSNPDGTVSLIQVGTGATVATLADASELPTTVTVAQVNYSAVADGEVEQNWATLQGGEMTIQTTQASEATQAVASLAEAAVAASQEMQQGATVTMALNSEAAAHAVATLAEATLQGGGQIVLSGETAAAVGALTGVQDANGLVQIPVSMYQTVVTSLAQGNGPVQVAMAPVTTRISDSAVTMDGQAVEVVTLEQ
Chain of Oxysterols receptor LXR-beta (Homo sapiens) (P55055 whole entry, looked up, the tested form may be a part): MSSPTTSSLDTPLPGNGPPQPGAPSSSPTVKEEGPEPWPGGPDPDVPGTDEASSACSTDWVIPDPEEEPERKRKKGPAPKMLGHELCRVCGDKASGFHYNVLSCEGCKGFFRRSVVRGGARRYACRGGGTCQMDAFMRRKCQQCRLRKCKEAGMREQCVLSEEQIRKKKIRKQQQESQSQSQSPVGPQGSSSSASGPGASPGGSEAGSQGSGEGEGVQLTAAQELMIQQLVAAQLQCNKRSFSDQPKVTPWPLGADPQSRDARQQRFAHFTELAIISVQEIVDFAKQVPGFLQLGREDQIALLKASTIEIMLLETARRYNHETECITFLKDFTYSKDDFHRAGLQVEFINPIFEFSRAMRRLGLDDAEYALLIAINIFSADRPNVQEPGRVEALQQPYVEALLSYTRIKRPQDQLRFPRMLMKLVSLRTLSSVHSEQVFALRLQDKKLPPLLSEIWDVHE
Chain of Glucocorticoid receptor (Homo sapiens) (P04150 whole entry, looked up, the tested form may be a part): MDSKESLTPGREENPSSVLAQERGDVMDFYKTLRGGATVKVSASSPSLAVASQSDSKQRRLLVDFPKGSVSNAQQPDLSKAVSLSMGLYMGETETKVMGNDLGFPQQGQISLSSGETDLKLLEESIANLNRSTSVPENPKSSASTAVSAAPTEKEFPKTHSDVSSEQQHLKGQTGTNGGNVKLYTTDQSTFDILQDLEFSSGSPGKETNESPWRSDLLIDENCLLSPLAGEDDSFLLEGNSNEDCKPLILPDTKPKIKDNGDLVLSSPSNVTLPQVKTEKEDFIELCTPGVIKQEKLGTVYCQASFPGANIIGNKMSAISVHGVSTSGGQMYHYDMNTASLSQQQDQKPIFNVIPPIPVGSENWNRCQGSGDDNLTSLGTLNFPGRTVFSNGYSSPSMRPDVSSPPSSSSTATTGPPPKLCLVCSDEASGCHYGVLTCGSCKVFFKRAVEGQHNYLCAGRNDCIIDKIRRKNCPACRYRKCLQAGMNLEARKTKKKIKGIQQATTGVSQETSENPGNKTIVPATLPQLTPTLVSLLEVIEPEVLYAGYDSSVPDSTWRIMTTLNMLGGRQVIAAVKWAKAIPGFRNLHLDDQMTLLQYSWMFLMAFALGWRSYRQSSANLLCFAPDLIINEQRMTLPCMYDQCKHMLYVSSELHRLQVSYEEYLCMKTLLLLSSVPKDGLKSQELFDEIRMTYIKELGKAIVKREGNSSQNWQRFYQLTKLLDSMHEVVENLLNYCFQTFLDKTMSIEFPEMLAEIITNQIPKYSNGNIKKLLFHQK
Chain of Oxysterols receptor LXR-alpha (Homo sapiens) (Q13133 whole entry, looked up): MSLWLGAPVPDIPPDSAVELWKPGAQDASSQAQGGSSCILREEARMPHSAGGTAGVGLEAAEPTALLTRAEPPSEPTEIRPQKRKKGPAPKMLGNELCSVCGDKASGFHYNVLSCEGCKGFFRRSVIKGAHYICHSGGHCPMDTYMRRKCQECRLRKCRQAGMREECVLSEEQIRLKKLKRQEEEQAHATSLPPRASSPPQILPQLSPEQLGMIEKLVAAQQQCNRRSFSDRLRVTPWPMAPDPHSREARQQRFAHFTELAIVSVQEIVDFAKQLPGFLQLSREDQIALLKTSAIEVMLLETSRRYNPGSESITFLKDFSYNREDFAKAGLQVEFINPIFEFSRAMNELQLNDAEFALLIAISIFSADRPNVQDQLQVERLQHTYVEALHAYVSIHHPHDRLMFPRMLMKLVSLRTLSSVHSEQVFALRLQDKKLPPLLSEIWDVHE
Chain of Nuclear receptor subfamily 1 group I member 3 (Homo sapiens) (Q14994 whole entry, looked up, the tested form may be a part): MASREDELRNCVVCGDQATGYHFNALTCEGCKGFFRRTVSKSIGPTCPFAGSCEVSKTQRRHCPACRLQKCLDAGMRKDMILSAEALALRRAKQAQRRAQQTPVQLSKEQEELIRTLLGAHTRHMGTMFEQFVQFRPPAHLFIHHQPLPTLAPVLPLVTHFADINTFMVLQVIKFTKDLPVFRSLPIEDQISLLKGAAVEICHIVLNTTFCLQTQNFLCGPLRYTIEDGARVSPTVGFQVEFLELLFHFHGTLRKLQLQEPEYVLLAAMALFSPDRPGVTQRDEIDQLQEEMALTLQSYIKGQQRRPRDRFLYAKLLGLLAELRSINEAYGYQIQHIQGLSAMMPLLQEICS
Chain of Bile acid receptor (Homo sapiens) (Q96RI1 whole entry, looked up, the tested form may be a part): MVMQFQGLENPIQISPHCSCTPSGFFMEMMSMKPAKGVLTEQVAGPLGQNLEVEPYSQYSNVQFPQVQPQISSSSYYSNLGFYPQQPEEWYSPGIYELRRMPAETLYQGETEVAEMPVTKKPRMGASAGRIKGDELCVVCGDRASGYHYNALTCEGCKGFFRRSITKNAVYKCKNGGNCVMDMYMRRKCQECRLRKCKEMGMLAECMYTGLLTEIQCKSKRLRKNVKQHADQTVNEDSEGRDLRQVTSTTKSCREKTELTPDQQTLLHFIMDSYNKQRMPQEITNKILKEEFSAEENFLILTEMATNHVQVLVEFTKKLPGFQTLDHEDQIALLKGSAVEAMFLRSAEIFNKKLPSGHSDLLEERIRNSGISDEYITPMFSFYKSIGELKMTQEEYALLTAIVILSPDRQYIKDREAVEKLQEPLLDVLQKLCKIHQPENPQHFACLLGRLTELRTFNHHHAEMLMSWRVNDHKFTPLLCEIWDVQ

As a reminder, the AC50 is the concentration giving half of the maximal activity seen. Consider `CCCCCCC(C)(C)C(=O)O`, for which the molecule was called inactive in experiment [1], in experiment [2], in experiment [4], in [6], in experiment [7] and in experiment [8]. For the same molecule, the molecule was classed as inactive in [9], in [10] and in experiment [11]. Moreover, the AC50 in experiment [3] was 73.2 µM (active); in experiment [5] it was 26.4 µM (active).
Turning to `Oc1cc2ccccc2cc1O`, the call in experiment [1], in experiment [2], in [3], in experiment [4], in experiment [5] and in [6] was inactive. For the same molecule, the molecule was classed as inactive in experiment [12], in [13], in [14], in experiment [15], in experiment [10] and in [11].
Take `CCOCCOCC`: the call in experiment [1], in experiment [2], in [3], in experiment [4], in experiment [5] and in [6] was inactive. Besides, the call in experiment [14], in experiment [16], in experiment [15], in experiment [8], in [9] and in experiment [17] was inactive. Besides, the call in experiment [10] and in [11] was inactive.
Regarding `CC(C)(C)c1ccc(CCC=O)cc1`, the call in [1], in experiment [2], in experiment [3], in experiment [4], in experiment [6] and in experiment [12] was inactive. Also, the result in experiment [13], in experiment [18], in experiment [9], in [17], in [10] and in experiment [11] was inactive. Moreover, the AC50 in experiment [5] was 74 µM (active).
Take `Clc1ccc(Nc2nnc(Cc3ccncc3)c3ccccc23)cc1`: the figures for the concentration at half-maximal activity (AC50) in experiment [1], in [3] and in experiment [17] were 11.2 µM (active), 7.35 µM (active) and 42 µM (active), respectively. In addition, the molecule was classed as inactive in experiment [2], in experiment [4], in [5], in [12], in experiment [13] and in [18]. Further, the call in [15], in experiment [9], in [10] and in experiment [11] was inactive.
As to `C=CCOCC(CO)(CO)CO`, the molecule was classed as inactive in [1], in experiment [2], in experiment [3], in experiment [4], in [5] and in experiment [6]. Also, the molecule was classed as inactive in experiment [12], in experiment [7], in experiment [13], in experiment [18], in [14] and in [15]. Besides, the call in [8], in experiment [9], in [17], in experiment [10] and in experiment [11] was inactive.
On to `FC(F)(F)C(F)(F)C(F)(F)Br`, for which the call in experiment [1], in experiment [2], in [3], in experiment [4], in experiment [5] and in [6] was inactive. Further, the result in experiment [19], in experiment [13], in experiment [18], in experiment [14], in experiment [16] and in experiment [15] was inactive. For the same molecule, the molecule was classed as inactive in [9], in experiment [10] and in [11].
Regarding `C=CC(C)(CCC=C(C)C)OC(C)=O` (centres undefined), the molecule was called inactive in experiment [1], in experiment [2], in experiment [3], in experiment [4], in [5] and in experiment [6]. Moreover, the result in [19], in [13], in experiment [18], in experiment [14], in experiment [16] and in experiment [9] was inactive. Also, the molecule was called inactive in [10] and in experiment [11].
